Activity calls are given as the source filed them. The calls were made as follows, unless noted: active = hit-call score of the fitted dose curve at least 0.9, where 1 is the maximum; inactive = score below 0.9.

We go through two compounds from PubChem BioAssay (EPA / NIEHS).

Read-out in assay [1]: Protein phosphatase 2A (PPP2R4), PTPA (gene 5524)
In words: LTEA_HepaRG_PPP2R4: Life Technologies and Expression Analysis (LTEA) Assay for Protein phosphatase 2A (PPP2R4) using HepaRG (AID 2283522). The settings on record: mRNA level, 48 h; actives raise or lower the signal. The method in brief:
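HepaRG, 48 h exposure, 8-pt half-log series from 100 uM, 0.5% DMSO vehicle, duplicates. Readout: PPP2R4 mRNA, Fluidigm qRT-PCR, housekeeping-normalized. Bidirectional curve fit vs DMSO baseline.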

Read-out in assay [2]: Phosphatase and tensin (PTEN), PTEN (gene 5728)
In words: LTEA_HepaRG_PTEN: Life Technologies and Expression Analysis (LTEA) Assay for Phosphatase and tensin (PTEN) using HepaRG (AID 2283523). The settings on record: mRNA level, 48 h; actives raise or lower the signal. An outline of the steps: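 Expression of PTEN is quantified in the human liver line HepaRG following two days of dosing (top concentration 100 uM, half-log dilutions, 0.5% DMSO). Values derive from bidirectional curve fitting relative to DMSO controls.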

Read-out in assay [3]: solute carrier (SLC22A1), SLC22A1 (gene 6580)
In words: LTEA_HepaRG_SLC22A1: Life Technologies and Expression Analysis (LTEA) Assay for solute carrier (SLC22A1) using HepaRG (AID 2283524).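 As to AC50: differentiated human HepaRG liver cells in serum-free induction medium.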 Particulars: mRNA level, 48 h; actives raise or lower the signal. An outline of the steps:
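Transcript induction or suppression of SLC22A1 in human HepaRG cultures is scored after 48 h chemical treatment, with DMSO (0.5%) as baseline for bidirectional fitting. Concentrations span eight half-log points topping at 100 uM.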

Read-out in assay [4]: Pyruvate Dehydrogenase Kinase 4 (PDK4), PDK4 (gene 5166)
Put plainly: LTEA_HepaRG_PDK4: Life Technologies and Expression Analysis (LTEA) Assay for Pyruvate Dehydrogenase Kinase 4 (PDK4) using HepaRG (AID 2283525). Particulars: mRNA level, 48 h; actives raise or lower the signal. An outline of the steps:
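Eight-point, half-log concentration series (max 100 uM, 0.5% DMSO) applied to differentiated HepaRG cells for 48 h in duplicate. Endpoint: PDK4 mRNA induction or repression by qRT-PCR against DMSO baseline.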

Read-out in assay [5]: NAD(P)H dehydrogenase [quinone] 1 (NQO1), NQO1 (gene 1728)
In words: LTEA_HepaRG_NQO1: Life Technologies and Expression Analysis (LTEA) Assay for NAD(P)H dehydrogenase [quinone] 1 (NQO1) using HepaRG (AID 2283526). The settings on record: mRNA level, 48 h; actives raise or lower the signal. An outline of the steps:
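qRT-PCR read-out (Fluidigm TaqMan), normalized to three housekeeping genes, after 48 h chemical exposure of HepaRG cells. Concentrations: eight points, top 100 uM, half-log steps, 0.5% DMSO vehicle. Gain or loss of signal fitted relative to DMSO.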

Read-out in assay [6]: Nuclear factor erythroid 2-related factor 2 (Homo sapiens) (UniProt Q16236)
In words: LTEA_HepaRG_NFE2L2: Life Technologies and Expression Analysis (LTEA) Assay for Nuclear factor erythroid 2-related factor 2 (NFE2L2) Transcription Factor using HepaRG (AID 2283527). The settings on record: mRNA level, 48 h; actives raise or lower the signal. The method in brief:
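Human liver HepaRG line treated in duplicate for 48 h with an eight-point series topping at 100 uM. Gene expression of NFE2L2 by qRT-PCR, bidirectionally fitted against the vehicle control.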

Read-out in assay [7]: succinate dehydrogenase complex iron sulfur subunit B (SDHB), SDHB (gene 6390)
In words: LTEA_HepaRG_SDHB: Life Technologies and Expression Analysis (LTEA) Assay for succinate dehydrogenase complex iron sulfur subunit B (SDHB) using HepaRG (AID 2283528). The settings on record: mRNA level, 48 h; actives raise or lower the signal. The method in brief: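 HepaRG, 48 h exposure, 8-pt half-log series from 100 uM in 0.5% DMSO, duplicates. Readout: SDHB mRNA by Fluidigm qRT-PCR vs housekeeping genes; bidirectional fit relative to DMSO.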

Read-out in assay [8]: Signal transducer and activator of transcription 3 (Homo sapiens) (UniProt P40763)
In words: LTEA_HepaRG_STAT3: Life Technologies and Expression Analysis (LTEA) Assay for Signal transducer and activator of transcription (STAT3) using HepaRG (AID 2283529). The settings on record: mRNA level, 48 h; actives raise or lower the signal. An outline of the steps:
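In this transcriptional endpoint, HepaRG cultures receive test chemicals at up to 100 uM for 48 h, tested in duplicate. STAT3 mRNA is normalized to ACTB, GAPDH and POLR2A.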

Read-out in assay [9]: solute carrier (SLCO1B1), SLCO1B1 (gene 10599)
In words: LTEA_HepaRG_SLCO1B1: Life Technologies and Expression Analysis (LTEA) Assay for solute carrier (SLCO1B1) using HepaRG (AID 2283530). The settings on record: mRNA level, 48 h; actives raise or lower the signal. The method in brief:
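SLCO1B1 transcript levels were quantified by TaqMan qRT-PCR using three housekeeping genes for normalization. This followed 48 h chemical exposure (100 uM top, half-log, 8 points, 0.5% DMSO) of HepaRG liver cells, with gain or loss fitted relative to DMSO.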

Read-out in assay [10]: sulfotransferase 2A1 (SULT2A1), SULT2A1 (gene 6822)
In words: LTEA_HepaRG_SULT2A1: Life Technologies and Expression Analysis (LTEA) Assay for sulfotransferase 2A1 (SULT2A1) using HepaRG (AID 2283531). Particulars: mRNA level, 48 h; actives raise or lower the signal. The method in brief:
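Expression change of SULT2A1, by qRT-PCR with three housekeeping-gene normalization, was scored bidirectionally versus DMSO. Cells: differentiated HepaRG, dosed in duplicate for 48 h across 8 points, highest 100 µM, half-log dilution, 0.5% DMSO.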

Read-out in assay [11]: Transforming Growth Factor (TGFA), TGFA (gene 7039)
Put plainly: LTEA_HepaRG_TGFA: Life Technologies and Expression Analysis (LTEA) Assay for Transforming Growth Factor (TGFA) using HepaRG (AID 2283532). The settings on record: mRNA level, 48 h; actives raise or lower the signal. The method in brief: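 Gene expression of TGFA was quantified by qRT-PCR after human HepaRG cells were treated for 48 h with test chemicals (eight concentrations, highest 100 uM, 0.5% DMSO). Activity in either direction was fitted relative to DMSO.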

Read-out in assay [12]: Transforming Growth Factor (TGFB1), TGFB1 (gene 7040)
Put plainly: LTEA_HepaRG_TGFB1: Life Technologies and Expression Analysis (LTEA) Assay for Transforming Growth Factor (TGFB1) Transporter using HepaRG (AID 2283533). Particulars: mRNA level, 48 h; actives raise or lower the signal. An outline of the steps: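 TGFB1 transcript measured by qRT-PCR with normalisation to three housekeeping genes (ACTB, GAPDH, POLR2A); human HepaRG line treated in duplicate for 48 hr with an 8-point series topping at 100 uM, 0.5% DMSO vehicle, bidirectionally fitted.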

Read-out in another assay: TIMP1, TIMP1 (gene 7076)
Put plainly: LTEA_HepaRG_TIMP1: Life Technologies and Expression Analysis (LTEA) Assay for TIMP1 using HepaRG (AID 2283534). Particulars: mRNA level, 48 h; actives raise or lower the signal. An outline of the steps:
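Bidirectional change in TIMP1 transcript versus 0.5% DMSO, measured by TaqMan qRT-PCR with three housekeeping genes for normalization. HepaRG human liver cells dosed 48 h in duplicate, top concentration 100 uM with half-log dilutions.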

Read-out in assay [13]: Tumor necrosis factor receptor 1 (TNFRSF1A), TNFRSF1A (gene 7132)
Put plainly: LTEA_HepaRG_TNFRSF1A: Life Technologies and Expression Analysis (LTEA) Assay for Tumor necrosis factor receptor 1 (TNFRSF1A) using HepaRG (AID 2283535). The settings on record: mRNA level, 48 h; actives raise or lower the signal. The method in brief: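 mRNA measured by qRT-PCR (TaqMan, Fluidigm arrays) against ACTB/GAPDH/POLR2A housekeepers after 48 h chemical exposure of HepaRG cells. Top concentration 100 uM, half-log 8-point series, duplicates; vehicle 0.5% DMSO, both fit directions.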

Read-out in assay [14]: Thyroid Hormone Responsive (THRSP), THRSP (gene 7069)
In words: LTEA_HepaRG_THRSP: Life Technologies and Expression Analysis (LTEA) Assay for Thyroid Hormone Responsive (THRSP) using HepaRG (AID 2283536). Particulars: mRNA level, 48 h; actives raise or lower the signal. An outline of the steps: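 Cell model: human HepaRG, approx. 100,000 cells/well, 0.5% DMSO vehicle. Exposure lasts 48 h; phenobarbital 1 mM serves as induction positive control. Gene expression is measured by qRT-PCR against three endogenous control genes.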

Read-out in assay [15]: Cellular tumor antigen p53 (Homo sapiens) (UniProt P04637)
In words: LTEA_HepaRG_TP53: Life Technologies and Expression Analysis (LTEA) Assay for Tumor Protein P53 (TP53) using HepaRG (AID 2283537). Particulars: mRNA level, 48 h; actives raise or lower the signal. An outline of the steps:
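HepaRG, 48 h exposure, top 100 uM, half-log 8-point, 0.5% DMSO vehicle, duplicates. Read: TP53 mRNA by TaqMan qRT-PCR, normalised to ACTB/GAPDH/POLR2A; bidirectional fit vs DMSO.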

Read-out in assay [16]: UDP glucuronosyltransferase (UGT1A1), UGT1A1 (gene 54658)
In words: LTEA_HepaRG_UGT1A1: Life Technologies and Expression Analysis (LTEA) Assay for UDP glucuronosyltransferase (UGT1A1) using HepaRG (AID 2283538). Particulars: mRNA level, 48 h; actives raise or lower the signal. The method in brief:
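HepaRG, 48 h chemical exposure (top 100 uM, half-log 8-pt, 0.5% DMSO vehicle), duplicate wells; qRT-PCR (TaqMan, Fluidigm array) for UGT1A1 mRNA, housekeeping-normalized; bidirectional curve fit vs DMSO baseline.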

Read-out in assay [17]: UDP glucuronosyltransferase (UGT1A6), UGT1A6 (gene 54578)
In words: LTEA_HepaRG_UGT1A6: Life Technologies and Expression Analysis (LTEA) Assay for UDP glucuronosyltransferase (UGT1A6) using HepaRG (AID 2283539). Particulars: mRNA level, 48 h; actives raise or lower the signal. An outline of the steps:
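Expression was quantified by TaqMan qRT-PCR on Fluidigm arrays with ACTB/GAPDH/POLR2A normalization and bidirectional fitting against 0.5% DMSO. HepaRG cells (~100,000/well) were treated in duplicate for 48 h at eight half-log concentrations up to 100 uM in serum-free induction medium.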

Read-out in assay [18]: X-box binding protein 1 (XBP1), XBP1 (gene 7494)
In words: LTEA_HepaRG_XBP1: Life Technologies and Expression Analysis (LTEA) Assay for X-box binding protein 1 (XBP1) using HepaRG (AID 2283540). The settings on record: mRNA level, 48 h; actives raise or lower the signal. An outline of the steps:
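XBP1 transcript by qRT-PCR (housekeeping-normalized: ACTB, GAPDH, POLR2A) after 48 h chemical treatment of HepaRG cells, 8-point half-log series topping at 100 uM, vehicle 0.5% DMSO. Gain and loss of signal fitted relative to DMSO.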

A short description of assay [19]: LTEA_HepaRG_LDH_cytotoxicity: Cytotoxicity Assessment in the Life Technologies and Expression Analysis (LTEA) Assay (AID 2283563; active = hit-call score of the fitted dose curve at least 0.9, where 1 is the maximum;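 as to AC50: LDH activity released into spent culture medium as a marker of cell death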). An outline of the steps:
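LDH release into culture medium read after 48 h chemical treatment of HepaRG cells. Duplicate wells, eight-point half-log series topping at 100 uM, 0.5% DMSO vehicle and baseline.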

Chain of Signal transducer and activator of transcription 3 (Homo sapiens) (P40763 whole entry, looked up): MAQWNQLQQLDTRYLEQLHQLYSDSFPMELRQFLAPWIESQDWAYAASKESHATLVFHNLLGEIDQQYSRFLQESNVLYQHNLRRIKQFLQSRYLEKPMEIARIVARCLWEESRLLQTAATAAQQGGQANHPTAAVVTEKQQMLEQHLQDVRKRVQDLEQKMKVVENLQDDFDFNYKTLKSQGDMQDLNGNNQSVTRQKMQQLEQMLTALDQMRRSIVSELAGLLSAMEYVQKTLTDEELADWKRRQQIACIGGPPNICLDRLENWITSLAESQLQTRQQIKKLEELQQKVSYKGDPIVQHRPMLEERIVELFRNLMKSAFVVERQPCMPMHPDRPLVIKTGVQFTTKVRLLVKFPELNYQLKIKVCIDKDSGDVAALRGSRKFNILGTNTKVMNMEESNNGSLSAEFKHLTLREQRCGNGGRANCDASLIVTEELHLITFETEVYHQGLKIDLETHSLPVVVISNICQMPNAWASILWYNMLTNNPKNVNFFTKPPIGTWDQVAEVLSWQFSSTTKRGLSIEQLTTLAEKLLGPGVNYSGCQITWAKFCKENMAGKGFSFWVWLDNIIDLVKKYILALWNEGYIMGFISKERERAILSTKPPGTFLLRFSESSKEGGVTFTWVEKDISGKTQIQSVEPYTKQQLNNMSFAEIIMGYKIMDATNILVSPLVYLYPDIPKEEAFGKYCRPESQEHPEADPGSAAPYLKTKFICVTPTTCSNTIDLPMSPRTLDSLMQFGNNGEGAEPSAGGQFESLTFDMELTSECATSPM
Chain of Nuclear factor erythroid 2-related factor 2 (Homo sapiens) (Q16236 whole entry, looked up): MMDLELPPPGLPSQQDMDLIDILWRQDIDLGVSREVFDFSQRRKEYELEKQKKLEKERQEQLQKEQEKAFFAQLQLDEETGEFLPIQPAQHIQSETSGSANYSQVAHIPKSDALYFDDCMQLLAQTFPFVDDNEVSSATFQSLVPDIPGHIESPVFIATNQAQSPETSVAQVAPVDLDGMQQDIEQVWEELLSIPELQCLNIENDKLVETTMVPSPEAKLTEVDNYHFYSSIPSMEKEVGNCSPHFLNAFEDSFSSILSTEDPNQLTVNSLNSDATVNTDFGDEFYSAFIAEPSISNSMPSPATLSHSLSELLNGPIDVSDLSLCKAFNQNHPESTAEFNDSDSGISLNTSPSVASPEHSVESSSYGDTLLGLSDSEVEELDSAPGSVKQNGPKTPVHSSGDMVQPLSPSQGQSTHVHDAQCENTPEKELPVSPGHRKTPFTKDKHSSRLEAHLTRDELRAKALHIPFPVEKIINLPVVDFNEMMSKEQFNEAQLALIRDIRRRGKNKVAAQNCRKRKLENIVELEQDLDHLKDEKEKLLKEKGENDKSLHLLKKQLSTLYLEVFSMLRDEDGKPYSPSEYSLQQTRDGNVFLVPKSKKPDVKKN
Chain of Cellular tumor antigen p53 (Homo sapiens) (P04637 whole entry, looked up): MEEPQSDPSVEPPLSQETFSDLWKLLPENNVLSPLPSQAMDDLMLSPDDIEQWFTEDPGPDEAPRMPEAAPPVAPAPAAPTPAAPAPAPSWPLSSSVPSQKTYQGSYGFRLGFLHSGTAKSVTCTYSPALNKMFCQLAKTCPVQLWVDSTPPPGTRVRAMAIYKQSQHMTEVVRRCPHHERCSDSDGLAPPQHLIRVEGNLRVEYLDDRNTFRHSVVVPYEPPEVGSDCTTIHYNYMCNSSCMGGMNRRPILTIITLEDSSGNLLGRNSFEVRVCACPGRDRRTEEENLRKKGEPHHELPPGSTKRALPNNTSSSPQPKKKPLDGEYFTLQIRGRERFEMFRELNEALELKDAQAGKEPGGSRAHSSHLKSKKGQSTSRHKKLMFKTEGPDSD

As a reminder, the AC50 is the concentration at which the activity in the assay is half-maximal. Consider `C[Si](Cn1cncn1)(c1ccc(F)cc1)c1ccc(F)cc1`, for which the compound was classed as inactive in [1], in assay [2], in [4], in assay [5], in assay [7] and in [8]. The outcome with TIMP1, TIMP1 (gene 7076) is “inactive”; in assay [15], “inactive”. In addition, the concentration at half-maximal activity (AC50) in [3] was 63.1 µM (active); in assay [6] it was 39.3 µM (active); in assay [9], 74.4 µM (active); in [10] it was 73.5 µM (active); in assay [11] it was 65.1 µM (active); in assay [12] it was 34.1 µM (active). For the same compound, the AC50 in assay [13] was 50 µM (active); in assay [14], 5.9 µM (active); in assay [16], 66.3 µM (active); in assay [17], 50 µM (active); in assay [18], 90 µM (active); in [19], 33.4 µM (active).
Consider `CC(C)=CC1C(C(=O)OCN2C(=O)C3=C(CCCC3)C2=O)C1(C)C` (centres undefined), for which the result in assay [1], in assay [2], in assay [3], in assay [4], in assay [5] and in assay [6] was inactive. Also, the compound was classed as inactive in assay [7], in assay [8], in [9], in [10], in [11] and in [12]. Further, the outcome was “inactive” with TIMP1, TIMP1 (gene 7076); “inactive” in [13]; “inactive” in assay [14]; “inactive” in assay [16]; “inactive” in assay [17]; “inactive” in assay [18]. Also, the outcome in assay [19] was inactive.
